Bioassay records from PubChem.
Hits are enriched below; roughly 11% of the tested compounds scored in any of these assays.
USP17 block – blocks human USP17 ubiquitin-rhodamine cleavage | A8MUK1 | purified USP17, Ub-rhodamine cleavage fluorescence, 3 h | inhibition, % at 50 µM | hit rate 6.5% among 47,000 | AID 1645855
USP30 block – inhibitors of human USP30 deubiquitinase. purified USP30, Ub-rhodamine cleavage fluorescence. inhibition, % at 25 µM. hit rate 5.3% among 47,000
Target sequence (Q70CQ3 whole entry, looked up): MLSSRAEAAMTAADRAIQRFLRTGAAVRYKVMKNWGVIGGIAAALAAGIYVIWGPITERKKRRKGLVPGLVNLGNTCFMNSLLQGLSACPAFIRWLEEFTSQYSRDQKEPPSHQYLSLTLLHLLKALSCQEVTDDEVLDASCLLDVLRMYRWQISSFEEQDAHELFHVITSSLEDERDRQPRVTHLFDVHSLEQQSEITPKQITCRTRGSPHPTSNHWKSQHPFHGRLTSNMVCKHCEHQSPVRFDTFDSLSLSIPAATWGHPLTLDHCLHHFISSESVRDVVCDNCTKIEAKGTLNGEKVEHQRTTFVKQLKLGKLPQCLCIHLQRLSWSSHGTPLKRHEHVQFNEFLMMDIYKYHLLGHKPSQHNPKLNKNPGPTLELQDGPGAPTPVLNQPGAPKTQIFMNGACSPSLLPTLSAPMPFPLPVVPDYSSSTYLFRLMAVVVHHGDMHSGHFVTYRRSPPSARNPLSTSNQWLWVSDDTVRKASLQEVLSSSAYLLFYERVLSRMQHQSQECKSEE
USP28 inh – blocks human USP28 ubiquitin-rhodamine cleavage | Q96RU2 | purified USP28, Ub-rhodamine cleavage fluorescence, 30 min | inhibition, % at 25 µM | hit rate 3% among 47,000 | AID 1645857
Active calls of the source: *; . = not tested or not shown. Cut-off read from the data, not from the text of the source: active = inhibition above about 30%; inactive = the rest.

SMILES | USP17 block | USP30 block | USP28 inh
O=C(c1cccnc1)N1CCC2(CC1)CC1(CO2)Nc2ccccc2-n2cccc21 (stereo unspecified) | 71* | -10 | 0
O=C(Nc1cccc(C(F)(F)F)c1)c1ccc2c(c1)SC1=NS(=O)(=O)CCN12 | 35* | -4 | 2
Cc1cc(=O)n(CC(=O)NCc2ccc(F)cc2)c(N2CCCCC2)n1 | -2 | 2 | -3
CC1=C(c2ccccc2)S(=O)(=O)N(CC(=O)Nc2c(C)cccc2C)C1=O | 3 | -10 | 0
CC(=O)O[C@@H]1/C=C(/C)[C@H](OC(=O)c2ccc(O)cc2)C/C=C(/C)CCCC1(C)C | 31* | 15 | 6
O=C1Cc2cc(S(=O)(=O)Nc3ccc(F)c(Cl)c3)cc3c2N1CCC3 | 2 | 0 | 4
Cc1cccc(C(=O)N2CCC[C@@H]2Cn2nnc(-c3cccnc3)n2)c1 | 3 | 7 | 2
COc1ccccc1NC(=O)N1CC[C@H]2COC(=O)N[C@@H]2C1 | -7 | -5 | -5
O=C(COC(=O)c1ccc(CN2CCCC2=O)cc1)c1ccc2c(c1)OCCO2 | 9 | -25 | 90*
O=C1N(Cc2ccccc2)C(=O)C2(Cc3ccccc3)CCCN12 (stereo unspecified) | 4 | . | .
COc1cccc(C(=O)Nc2ccc(-n3cnnn3)cc2)c1 | 32* | 51* | 17
CC(C)=CCc1ccc2[nH]cc(C3=C(O)C(=O)C(c4c[nH]c5ccccc45)=C(O)C3=O)c2c1 | 43* | -116 | 21
O=c1c2ccccc2n(Cc2ccccc2)c(=O)n1Cc1nc(-c2ccccc2)no1 | 11 | 30* | 15
COc1ccc(N2CCN(C(=O)c3cc(-c4ccccn4)nc4ccccc34)CC2)cc1 | 9 | -25 | 8
CCOC(=O)c1ccc(NC(=O)COc2cccc3c2CCN(CC)C3=O)cc1 | 16 | 14 | 69*
O=C(c1ccc(F)cc1)N1CCc2cc(-c3csc(Nc4ccccc4)n3)ccc21 | -23 | -135 | -8
O=C(Nc1cc(C(F)(F)F)cc(C(F)(F)F)c1)c1cnc2sccn2c1=O | -5 | -15 | 1
COCCn1cnc2c(-c3ccccc3)cn(CC(=O)Nc3ccc4c(c3)OCO4)c2c1=O | 40* | 1 | -7
CSc1cccc(NC(=O)Cn2c(=O)n(-c3cc(C)cc(C)c3)c(=O)c3oc4ccccc4c32)c1 | 14 | -30 | -1
Cc1ccc2c(Nc3ccc(F)cc3C)c(-c3nc(C)no3)cnc2n1 | 12 | 3 | 6
Cc1ccccc1CNC(=O)CCn1cnc2ccccc2c1=O | -32 | -11 | 14
CCOC(=O)N1CCC(NC(=O)CCn2c(=S)oc3ccccc32)CC1 | 26 | 34* | 17
CC1CCCCN1c1nc(F)c2c(c1F)S(=O)(=O)CCN2Cc1ccccc1 (stereo unspecified) | 57* | -24 | 9
Cc1ccc(S(=O)(=O)NCc2ccc(C(=O)N3CCN(c4ncccn4)CC3)cc2)cc1 | 3 | 6 | 5
Cc1oc(C2CCN(C(=O)NC3CCCC3)CC2)nc1C(=O)N1CCOCC1 | -1 | 0 | -10
SMILES | USP17 block | USP30 block | USP28 inh
Cc1nc(-c2cccc(NC(=O)c3ccccc3Cl)c2)no1 | 5 | 18 | 52*
CCN(c1ccc(NC(=O)CN2C(=O)NC3(CCCCC3)C2=O)cc1)C(C)C | 0 | 4 | 0
Cc1ccc(CN2C[C@H]3CC[C@@]4(N=C(c5ccccc5)NC4=O)[C@H]3C2)cc1 | -16 | -3 | -7
Cc1ccc(Cl)cc1NC(=O)c1ccn(COc2ccccc2F)n1 | 0 | 0 | 35*
O=S(=O)(NCCc1nc(-c2ccc(Cl)cc2)no1)c1ccc(F)cc1 | 26 | 39* | 18
CCn1c(=O)n(CC(=O)N(C)C2CCCCC2)c(=O)c2cnc(-c3ccccc3)nc21 | 6 | -6 | 13
Cc1nc(SCc2ccc(C(=O)O)cc2)nc2c1CCCC2 | 17 | 17 | 14
CCc1ccccc1N(C)C(=O)c1noc2c1CCCCC2 | 1 | -1 | -1
Cc1cc(N2CCN(C(=O)c3ccccc3F)CC2)nc(N2CCCC2)n1 | -5 | -2 | 2
O=C(COc1ccc2c(c1)OCO2)Nc1cccc(S(=O)(=O)N2CCOCC2)c1 | -25 | -71 | -3
CCN1CCC2(CC1)NC(=O)N(C1CCCN(C(=O)Cc3ccccc3C)C1)C2=O (stereo unspecified) | -5 | -9 | -3
Cn1c(=O)c2[nH]c(N3CCCCCC3)nc2n(C)c1=O | 12 | . | .
CSc1ccccc1NC(=O)COC(=O)C(Cc1c[nH]c2ccccc12)NC(=O)c1ccccc1Cl (stereo unspecified) | 25 | 30* | 20
COc1cccc(C(=O)Nc2cnn(-c3ncncc3N(C)C)c2)c1 | 1 | . | .
O=C(Cn1c(=O)[nH]c2ccccc2c1=O)NCC1CCC(C(=O)N[C@@H](C(=O)O)c2ccccc2)CC1 (stereo partly specified) | -22 | 3 | -7
COc1ccc(S(=O)(=O)n2c(SCC(=O)Nc3ccc(Oc4ccccc4)cc3)nc3ccccc32)cc1 | 15 | -72 | 45*
COCCN(C(=O)c1ccco1)c1nc(-c2cc(OC)ccc2OC)cs1 | 0 | -5 | -5
O=C(Cn1cnc2cc([N+](=O)[O-])ccc2c1=O)c1c[nH]c2ccccc12 | 20 | -72 | 13
COc1ccc(OC)c(C(=O)Nc2ccc3c(c2)NC(=O)C(C)O3)c1 (stereo unspecified) | 0 | -1 | 0
O=C(Nc1cccnc1Cl)c1cc(-c2ccco2)on1 | -3 | . | .
CCOc1ccc(Nc2cc(C(=O)NCCC3=CCCCC3)c3ccccc3n2)cc1 | 44* | 32* | 15
Cc1noc(-c2csc(C(=O)NCc3ccc(F)cc3)n2)n1 | 0 | 20 | 3
NCCNC(=O)N1CCC2(CC1)OC(=O)N(Cc1ccccc1)c1ccccc12 | -8 | 5 | 34*
C[C@@H]1CCC2[C@](C)(CO)[C@@H](O)CC[C@]2(C)[C@@]12CCC1(CCOC1)O2 (stereo partly specified) | 0 | -6 | -1
CC1(C)CC2CC(C)(CN2Cc2c(O)ccc3ccccc23)C1 (stereo unspecified) | 57* | -24 | 1
SMILES | USP17 block | USP30 block | USP28 inh
Cc1nnc(NC(=O)C2CCN(S(=O)(=O)c3ccc(Cl)cc3)CC2)o1 | -19 | 0 | -2
CC1=C(c2ccccc2)S(=O)(=O)N(CC(=O)Nc2cccc(Cl)c2)C1=O | 30* | 35* | 26
COc1cc2c(=O)n(C3CCCC3)c(=O)n(CC(=O)Nc3ccc(F)cc3)c2cc1OC | 14 | -1 | 11
CCc1nc2sc3c(NCCN4CCOCC4)ncnc3c2c2c1COC(C)(C)C2 | 5 | 0 | -7
O=C1Nc2ccccc2C(=O)N2CCCC12 (stereo unspecified) | 11 | 19 | 10
CC(C)C(NS(=O)(=O)c1ccc2c(c1)CCCC(=O)N2)C(=O)NC1CCCCCC1 (stereo unspecified) | 6 | 10 | 1
COc1ccc(C)cc1S(=O)(=O)NNc1nc(C)cc(C)n1 | 34* | 7 | 8
Cc1cc(NC(=O)c2nc3c(n2C)CCN(Cc2ccccc2)C3)ccn1 | -12 | -11 | -3
COc1ccccc1NC(=O)CSc1ncnc2c1oc1ccccc12 | -5 | -21 | -11
Cn1nc(-c2cccc(F)c2)c2c1C[C@@H]1CN(Cc3nccs3)C[C@H]21 | -13 | -29 | -5
O=C1CCCC[C@]2(CN(C(=O)c3ccc(-n4cccn4)nc3)C[C@H]2c2ccc(F)cc2)N1 | -9 | 33* | 10
